Vaccinia pol inh: blocks vaccinia virus processive DNA synthesis; AID 493162; in vitro processive DNA synthesis, absorbance read-out; stronger effect = lower value; normalized absorbance, % (no concentration beside the values); 0.94% of 46,000 active; in the data active means normalized absorbance mostly below about 85%, no sharp cut-off; inactive means mostly above about 86%
Numbers without * were called inactive; ! = not confirmed by another sample. The sample as a whole holds a higher share of hits than the screen did.

SMILES	Vaccinia pol inh
CS(=O)(=O)N1CCN=C1SCc1cccc2ccccc12	51*
O=C(O)c1ccc(CSCc2c(F)cccc2Cl)o1	94
CCSc1nc(C)c2cc(OC)ccc2n1	100
COc1ccccc1/C=C1\SC(=S)N(c2ccccc2)C1=O	100
CC(C)(C)NC(=O)N1CCN(c2cc(C(F)(F)F)ccn2)CC1	78*
NC(CC(=O)O)C1CCCCC1 (centres undefined)	102
CC(C)c1cccc(C(C)C)c1NC(=O)CSc1ncccn1	97
CCc1cc2c(cc1C(=O)CCN1CCOCC1)OCCO2	101
CC(C)NC(=O)c1cn(C2CCCCC2)c(=O)c2c1c1ccccc1n2C	93
O=C(O)c1ccccc1Nc1ccccc1	99
Cc1cc(-c2ccccc2N)nc2ccccc12	99
CN1C(=O)/C(=C/c2ccccc2Cl)Sc2ccc(C(=O)O)cc21	46*
CCn1cc(C(=O)O)c(=O)c2cnc(N3CCNCC3)nc21	98
Cc1ccc(C)n1-c1sccc1C(=O)O	22*
COc1ccc(NC(c2ccccc2)C(F)(F)CO)cc1 (centres undefined)	85
Cc1ccsc1/C=c1/sc2nc(-c3cccs3)nn2c1=O	103
O=C(CC12CC3CC(CC(Br)(C3)C1)C2)Nc1cccnc1	102
COc1ccc(C(=O)N2CCc3cc(OC)c(OC)cc3C2C)cc1 (centres undefined)	91
Cc1ccc(Sc2ncccc2NC(=O)c2cccc3ccccc23)cc1	113
C=CCN1C(=O)c2ccccc2Sc2ccc(C(=O)NC3CCCCC3C)cc21 (centres undefined)	94
Cc1nnc(SCc2ccc(F)cc2Cl)c2cc3occc3n12	72*
CCn1c2ccccc2n2cc(-c3ccccc3)nc12	94
N#Cc1c(N)n(CCN)c2nc3ccccc3nc12	85*
O=C(Nc1ccccc1-c1nc2ccccc2[nH]1)C1=COCCO1	92
O=C(O)c1ccc(CSCc2ccccc2)o1	92
SMILES	Vaccinia pol inh
CNC(=O)CC1Nc2ccccc2NC1=O (centres undefined)	103
Cn1c(SCc2ccc(F)cc2)nc2ccc(C(=O)N3CCc4ccccc43)cc21	108
Clc1ccc2oc(-c3cccnc3)nc2c1	100
COC(=O)c1cc2c(Cl)nc3ccc(C)cc3c2s1	91
CCc1nnc(SCc2ccccc2)c2cc3occc3n12	91
CCCC(C(=O)O)N1C(=O)/C(=C/c2ccc(C)cc2)SC1=S (centres undefined)	96
O=C1C(=Cc2ccc(O)cc2)C(=O)c2ccccc21	93
Cc1cc(NS(=O)(=O)c2ccc(N=Cc3ccccc3O)cc2)no1	98
CCC(=O)N/C(N)=N\c1nc(C)c2ccccc2n1	99
CCc1nnc(NC(=O)c2noc3c2COc2ccc(C)cc2-3)s1	98
O=C(CSc1ccc(Cl)cc1)N1CCCc2ccccc21	99
CC(C)CCNC(=O)c1ccc(CSc2nc3ccncc3n2Cc2ccccc2)cc1	105
CCS(=O)(=O)N1CCN=C1SCc1ccc(Cl)cc1Cl	21*
O=C1CC(c2ccccc2C(F)(F)F)C2=C(CC(c3cccs3)CC2=O)N1 (centres undefined)	96
CCCN=c1cc(-c2ccccc2)oc2ccc(C)cc12	42*
CCOc1ccc(-c2nc(=S)[nH][nH]2)cc1	101
FC(F)(F)c1ccc(Cl)c(NC2=NCCC2)c1	102
Oc1ccccc1C(C#Cc1ccccc1)N1CCCCC1 (centres undefined)	101
CSc1ccc(/C=C2\CC/C(=C\c3ccc(SC)cc3)C2=O)cc1	106
CCOC(=O)c1sc(NC2=NCCCCC2)nc1C	104
C(=NCc1cccnc1)c1ccc2c(c1)OCO2	106
CC(=O)N1CCOc2cc(S(=O)(=O)N(C)C3CCCC(C)C3C)ccc21 (centres undefined)	94
COc1ccc2c(c1)-c1ccccc1S(=O)(=O)N2C	96
CN(C)C=NC(=O)c1ccc(-c2cccs2)s1	80*
CC(=O)Nc1ccc(Cl)c(Cl)c1	99
SMILES	Vaccinia pol inh
O=C1/C(=C/c2ccco2)CC(c2ccccc2)C/C1=C\c1ccco1 (centres undefined)	92
Nc1nonc1C(=O)NCc1ccco1	100
CC12COC3(CN)CC1CCC32C (centres undefined)	100
CCOc1ccc2nc(NN)sc2c1	22*
CC1S/C(=C(/C#N)C(N)=O)N(c2ccccc2)C1=O (centres undefined)	116
CN(C)N1C(=O)c2cccc3cccc(c23)C1=O	88
COc1ccc2cc3cc(C(=O)NCCN(C)C)oc3nc2c1	40*
COc1ccc(OCc2c(C#N)c3ccccc3n2C)cc1	99
OC(CNC1CCCC1)Cn1c2ccccc2c2ccccc21 (centres undefined)	80*
Cc1ccc(N=Cc2c(C)[nH]c3ccccc23)cc1C	95
Nc1ccccc1SCC(=O)N1CCc2ccccc21	79*
CC(C)c1ccc(C(=O)OCC(=O)NCc2ccc(Cl)cc2)cc1	103
CCn1c(SCc2ccccc2)nnc1-c1ccncc1	101
Cc1ccnc(NC(=O)c2cccs2)c1	100
COc1cc2nc(N3CCN(C(=O)c4ccco4)CC3)nc(N)c2cc1OC	85*!
Cc1nc2ccccc2c2oc(C(=O)N3CCC(C)CC3)cc12	97
O=C(O)c1ccccc1NCCO	90
Cc1c(C)c(C)c(C(=O)C2CCN(C(=O)Nc3ccc(Cl)cc3Cl)CC2)c(C)c1C	105
O=C(/C=C/c1ccc(Br)o1)Nc1ccc(F)cc1F	98
CC1CCc2c(sc3ncnc(Oc4ccccc4F)c23)C1 (centres undefined)	101
O=C(CCC(=O)N1CCOc2ccccc21)NCc1ccco1	98
O=C(NCCO)c1nnc(-c2cccc(Cl)c2)o1	100
CC(NCC(O)C(F)(F)F)c1ccccc1 (centres undefined)	94
O=C(CSc1nnc(-c2cccc(Cl)c2)o1)NC1CCCCC1	97
CC1SCC(=O)N(c2ccc(C(F)(F)F)cc2)C1=O (centres undefined)	109
SMILES	Vaccinia pol inh
COc1ccc(C(CC(=O)c2ccco2)C2CCCCC2=O)cc1 (centres undefined)	100
CC(C)CCN(C(=S)Nc1ccc(C(C)C)cc1)C1CCN(C(C)C)CC1	110
COc1ccc(N=Cc2cc3ccc(C)cc3nc2Cl)cc1	104
CCOC(=O)c1c(C)[nH]c(C(=O)CC#N)c1C	98
CC(C)CCn1c(=O)c2[nH]c(=S)[nH]c2n(CC(C)C)c1=O	100
Nc1nccc(-c2ccc(Oc3ccc(Cl)cc3)cc2Cl)n1	76*
C=CCn1c(-c2cc(OC)c(OC)c(OC)c2)nc2ccccc21	101
O=C(O)/C=C/c1cccs1	101
Cc1ccc(C)n1-c1sccc1C(=O)CC#N	110
O=C(O)c1coc2c(F)c(F)c(F)cc2c1=O	95
Cc1c(C(=O)NCc2ccco2)cc(-c2ccccc2)n1CCSCc1c(F)cccc1Cl	100
Cc1cc(=O)oc2cc(OCC(=O)NCC3CCCCC3)c(Cl)cc12	100
Cc1cc(C(=O)N2CCN(C3c4ccccc4-c4ccccc43)CC2)c(C)o1	96
CCOC(=O)C(CC)Sc1nnc(-c2c[nH]c3ccccc23)n1C (centres undefined)	92
CC1=Nc2ccccc2N(CC(O)Cn2c3ccccc3c3ccccc32)C(=O)C1 (centres undefined)	100
